Screening results from PubChem BioAssay.
KB-V1 cytotox = KB-V1 MDR subline cytotoxicity; Potency, µM (highest dose often 46.1 µM), usual class: cytotoxic; actives 3.4% (n = 400,000); KB-V1 MDR cells viability, CellTiter-Glo, 72 h; AID 1347076; note: % is set by controls: 0 for no effect and ±100 for the full control effect; nearly all actives have a fitted effect of over 60% in size
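Compound-treated KB-V1 multidrug-resistant cells, 72 h, 37 degrees C; viability by CellTiter-Glo. Fitted qHTS curves give the values.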
SW480 rereplic = induces DNA re-replication in SW480 colon adenocarcinoma cells. SW480 DNA re-replication, Hoechst DNA content imaging, 48 h. Potency, µM (highest dose often 46.1 µM), inactives show at the top dose re-replication activation, actives largely listed as activators. actives 1.8% (n = 340,000). AID 624297; note: % of control where 0% means no effect; nearly all actives have a fitted effect of over 55% in size
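Per well, 250 cells were exposed to pinned compound for 48 hr. Nuclear DNA was visualised with Hoechst (40 min, 37 C) and total object intensity recorded by fluorescence scanning.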
MCF10A rereplic = DNA re-replication induction in MCF 10a cells; MCF 10A DNA re-replication, Hoechst nuclear intensity, 48 h; Potency, µM (titrated, usually from 46.1 µM), for the others: at the top dose activity, positive = re-replication, usual class: activators; actives 2.9% (n = 350,000); note: % of control where 0% means no effect; nearly all actives have a fitted effect of over 50% in size
PINK1 expr mod = PINK1 expression modulation. PINK1 immunofluorescence, high-content cytometry, 24 h. Potency, µM (series often up to 76.6 µM), inactives show at the highest dose activation (PINK1 increase), hits mostly activators. actives 0.2% (n = 410,000); active = well fitted activation curve with a large enough effect; inconclusive = small, poorly fitted or top-dose-only effect; cell line not stated here; note: % of control where 0% means no effect; nearly all actives have a fitted effect of over 65% in size
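Fluorescence from anti-PINK1 antibody, together with nuclear and cell stains, was scanned on a laser-scanning cytometer. Before staining, stable-line cells were incubated 24 hours with compounds at 5 concentrations; primary antibody 12 h at 10 degrees C.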
ALOX12 inh = inhibitors of human 12S-lipoxygenase ALOX12; P18054; purified 12hLO, xylenol orange hydroperoxide absorbance; Potency, µM (series often up to 108 µM), inactives show at the highest dose activity change, negative = inhibition, actives largely listed as inhibitors; actives 1.1% (n = 580,000); AID 1671190; note: % is set by controls: 0 for no effect and ±100 for the full control effect
Target sequence (P18054 whole entry, looked up): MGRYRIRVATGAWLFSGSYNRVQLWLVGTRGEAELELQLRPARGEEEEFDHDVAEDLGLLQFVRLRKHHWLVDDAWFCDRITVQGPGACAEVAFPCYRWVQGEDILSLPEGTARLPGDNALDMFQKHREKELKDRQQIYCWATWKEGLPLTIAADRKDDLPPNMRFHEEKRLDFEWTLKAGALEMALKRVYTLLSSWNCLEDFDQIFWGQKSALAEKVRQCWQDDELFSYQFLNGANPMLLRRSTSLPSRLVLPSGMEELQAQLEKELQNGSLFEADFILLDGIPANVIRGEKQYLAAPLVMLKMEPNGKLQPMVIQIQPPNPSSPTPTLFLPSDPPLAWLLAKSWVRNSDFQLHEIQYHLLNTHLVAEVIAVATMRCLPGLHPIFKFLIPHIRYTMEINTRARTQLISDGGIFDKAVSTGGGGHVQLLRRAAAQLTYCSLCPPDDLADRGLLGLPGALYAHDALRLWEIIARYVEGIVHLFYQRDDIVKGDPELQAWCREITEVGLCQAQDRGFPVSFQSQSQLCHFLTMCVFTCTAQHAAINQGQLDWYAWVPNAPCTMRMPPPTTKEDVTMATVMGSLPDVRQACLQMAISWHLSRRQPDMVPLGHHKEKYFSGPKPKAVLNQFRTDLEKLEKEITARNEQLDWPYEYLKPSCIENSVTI
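Hydroperoxide product was detected by ferrous iron/xylenol orange as the 573 to 405 nm absorbance ratio. Arachidonic acid at 40 uM (final) was turned over for 30 min at room temperature by 150 nM human 12hLO, pH 7.0 Hepes buffer, after 15 min compound preincubation.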
KB-3-1 cytotox = KB-3-1 parental cell cytotoxicity. KB-3-1 viability, CellTiter-Glo ATP luminescence, 72 h. Potency, µM (doses to about 46.1 µM), most hits filed as cytotoxic. actives 1.4% (n = 400,000); note: % is set by controls: 0 for no effect and ±100 for the full control effect; nearly all actives have a fitted effect of over 60% in size
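Parental KB-3-1 viability, qHTS format: 72 h compound exposure, 37 °C; CellTiter-Glo; media-only wells and DMSO plates as controls; concentration-effect fits on corrected data.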
Numbers without * were called inactive; i = inactive; ? = inconclusive; . = not tested or not shown; [ ] = dose if it differs, or a comment. The list is not random: actives were taken first. Their share in the collection is about 5.8%. Unless noted, calls come from the whole dose curve; as a rule, active = well fitted curve in the direction sought with a large enough effect; inconclusive = small, poorly fitted or top-dose-only effect, or another doubt; inactive = no such curve, though single readings can be large; an effect the other way counts as inactive or inconclusive. Potency is the fitted concentration of half-maximal effect.

SMILES	KB-V1 cytotox	SW480 rereplic	MCF10A rereplic	PINK1 expr mod	ALOX12 inh	KB-3-1 cytotox
COc1cc(C(=O)C(=O)N2CCN(c3ccccc3)CC2)cc(OC)c1OC	?	.	.	.	?	20.6µM*
COc1cc(C(=O)Nc2ccc3sc(NC(C)=O)nc3c2)cc(OC)c1OC	.	.	.	.	40.5%	.
COc1cc2c(cc1OC)C(c1ccc(-c3ccc(Cl)cc3Cl)o1)=NCC2	2.59µM*	?	?	3.7%	?	23.1µM*
CCOC(=O)c1snc(C(=O)NC2CCCCC2)c1N	i	-6.3%	0.5%	-1.4%[38.3 µM]	6.5%	i
O=C(Cc1ccc(Cl)cc1)Nc1cccc(S(=O)(=O)N2CCCCC2)c1	i	-6.9%	?	14.1%	-6.1%	?
O=C(Nc1ccc([N+](=O)[O-])cc1Cl)c1cc(Br)ccc1O	1.84µM*	.	.	?	.	2.31µM*
COc1ccc(C(=O)C(CCCCC(CN(C)C)C(=O)c2ccc(OC)cc2)CN(C)C)cc1 (stereo unspecified)	13µM*	?	?	8.9%	-21.0%	i
O=c1[nH]c(N2CCOCC2)nc2c1CCN(Cc1ccc(Br)cc1)CC2	.	.	.	.	-25.7%	.
Oc1c(Cl)cc(Cl)cc1/C=N/Nc1ncc(Br)cn1	i	0.164µM*	?	-0.6%	26.6%	?
CC(C)(C)C(=O)N1CCN(c2ccc(Cl)cc2[N+](=O)[O-])CC1	?	?	-5.5%	0.8%	-10.2%	i
C[C@H]1c2cccc(O)c2C(=O)C2C(=O)C3(O)C(=O)C(C(N)=O)C(=O)[C@@H](N(C)C)[C@@H]3[C@@H](O)[C@@H]21 (stereo partly specified)	i	6.31µM*	-3.9%	7.4%	-3.3%	i
O=C(CSc1ccc(Cl)cc1)N1CCN(c2ccc(Cl)cc2[N+](=O)[O-])CC1	?	2.2%	18.4µM*	0.0%[38.3 µM]	-5.1%	i
CCOc1ccccc1C1CC(=O)NC2=C1C(=O)CCC2 (stereo unspecified)	?	18.4µM*	?	3.5%	-14.6%	?
CC1(C)CC(C(CCN(Cc2ccccc2)C(=O)c2ccco2)c2ccc(F)cc2)CCO1 (stereo unspecified)	9.2µM*	-76.7%	8.2µM*	?	?	?
Nc1sc(-c2ccccc2)cc1-c1n[nH]c(=S)n1C1CCCCC1	i	3.26µM*	3.26µM*	4.0%	0.0%	?
COc1ccc(C(=O)C(CN2CCOCC2)c2ccccc2)cc1 (stereo unspecified)	?	-1.8%	?	-2.6%[38.3 µM]	-24.8%[57.4 µM]	?
CCOc1cc(NC(=S)NCC2CCCO2)c(OCC)cc1NC(=O)CC (stereo unspecified)	i	-31.7%	-29.1%	-1.3%	-21.3%	i
O=C(NC1CCCN(c2cc(-c3ccc(F)cc3)[nH]n2)C1)c1cccc(Cl)c1 (stereo unspecified)	.	.	.	.	10.6%	.
Cc1sc2ncnc(SC(F)F)c2c1C	.	.	.	.	-27.0%	.
Cn1ncc(Br)c1C(=O)NC1C2CC3CC(C2)CC1C3 (stereo unspecified)	i	1.0%	?	1.6%	-12.8%	i
COc1ccc2nc(NCc3ccccc3)[nH]c2c1	?	14.6µM*	18.4µM*	15.8µM*	-22.4%	9.2µM*
O=c1c2cc([N+](=O)[O-])cc([N+](=O)[O-])c2[nH]n1-c1ccccc1	0.82µM*	-1.6%	?	1.7%	0.0%	?
NC1CCN(C(=O)C2CCCN(c3nc(-c4ccccc4)nc4c3CCC4)C2)CC1 (stereo unspecified)	.	.	.	.	49.9%	.
Cc1nn(C)c(C(=O)Nc2ccn(Cc3c(F)c(F)cc(F)c3F)n2)c1[N+](=O)[O-]	13µM*	-0.8%	12.3%	3.4%	-12.4%	i
CCc1ccc(NC(=O)COC(=O)C2(c3ccc(Cl)cc3)CCCC2)cc1	18.4µM*	?	14.1%	22.5%	-17.5%	?
SMILES	KB-V1 cytotox	SW480 rereplic	MCF10A rereplic	PINK1 expr mod	ALOX12 inh	KB-3-1 cytotox
Cc1[nH]c2ccccc2c1/C=N/NC(N)=S	i	1.6%	3.4%	2.7%	10.9%	i
Cc1cccc(-n2cnc3cc(C(=O)NCCN4CCOCC4)ccc32)c1	?	.	.	3.6%	-4.0%	i
COc1ccc(NC(=O)/C=C/c2ccc(S(=O)(=O)N3CCOCC3)cc2)cc1	?	-9.7%	-4.9%	5.0%	-50.4%	i
Cc1nnsc1NC(=O)OCc1ccc(Cl)cc1Cl	i	-6.1%	-0.2%	1.9%	0.0%	i
CCOc1ccccc1OCC(=O)N/N=C(\C)Cc1ccc(OC)cc1	?	8.2µM*	?	29.9%	-11.5%	?
COc1cc(NC(=O)CSCc2ccc(Cl)cc2)c(C(=O)O)cc1OC	?	-11.6%	1.9%	1.0%	-42.7%	i
Cc1ccc(C)c(CN2C(=O)c3ccccc3Sc3ccc(C(=O)NCc4ccco4)cc32)c1	.	.	.	-0.5%	-28.5%	.
Cc1ccccc1C(=O)Nc1ccc(Cl)cn1	?	?	690.3%[0.0737 µM]	4.1%	-2.4%	?
CCC(=O)Nc1ccc2oc(-c3ccc(OC)c(Br)c3)nc2c1	.	.	.	.	-6.5%	.
COc1ccc(C(=O)NCc2nnc3c(-c4nc(C(C)C)no4)cccn23)cc1F	.	.	.	.	68.6%	.
O=C(/C=C/c1ccccc1)Nc1ccccc1C(=O)NCc1cccnc1	.	.	.	.	28.1%	.
O=[N+]([O-])c1c(Nc2cccc(Cl)c2Cl)cc(Cl)c2nonc12	.	.	.	.	15.8µM*	.
CC(O)/C=C/c1cccc[n+]1C (stereo unspecified)	i	-20.4%	2.8%	.	17.8µM*	i
CCOc1ccccc1CN1CCC2(CCN(C(=O)Nc3ccccc3)CC2)Oc2ccccc21	.	.	.	.	25.1µM*	.
O=C(c1cccc(O)c1)N1CCc2c(n(CCOc3ccccc3)n(-c3ccccc3)c2=O)C1	.	.	.	.	20.8%	.
CNc1nc2c(-c3ccc(Cl)cc3)nnn2c2ccccc12	i	5.6%	?	-1.4%	?	i
COC(=O)[C@@]1(Cc2ccc(F)cc2)[C@H]2c3cc(C(=O)N4CCCC4)n(CCF)c3C[C@H]2CN1C(=O)c1ccccc1	?	.	.	-0.2%	1.2%	?
Cc1ccc(S(=O)(=O)/N=C2/NC(=O)/C(=C/c3cc([N+](=O)[O-])ccc3O)S2)cc1	i	5.4%	2.8%	-0.7%	10µM*	i
